# Values without a mark were called inactive. Calls follow the shape of the dose curve; as a rule, active = well fitted curve in the direction sought with a large enough effect; inactive = no such curve, though single readings can be large or run the other way.
# Biological target: Alpha-galactosidase (Coffea arabica) (UniProt Q42656)
# Experiment: Counterscreen for Glucocerebrosidase Inhibitors: qHTS Assay for Coffee Bean alpha-Galactosidase at pH 5.9 (AID 998);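 also: plate controls were uninhibited enzyme for no effect and no-enzyme basal signal for full effect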
# Settings: coffee bean alpha-galactosidase enzyme assay; series mostly up to 76.9 µM; activity, negative = inhibition: at the top concentration
# In short: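 Compounds were titrated from 0.7 nM to 77 uM against green coffee bean alpha-galactosidase (2 nM) using 80 uM fluorogenic 4-methylumbelliferyl substrate. After 20 min at room temperature, reactions were stopped at pH 10 and read by fluorescence.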
# Chain of Alpha-galactosidase (Coffea arabica) (Q42656 whole entry, looked up): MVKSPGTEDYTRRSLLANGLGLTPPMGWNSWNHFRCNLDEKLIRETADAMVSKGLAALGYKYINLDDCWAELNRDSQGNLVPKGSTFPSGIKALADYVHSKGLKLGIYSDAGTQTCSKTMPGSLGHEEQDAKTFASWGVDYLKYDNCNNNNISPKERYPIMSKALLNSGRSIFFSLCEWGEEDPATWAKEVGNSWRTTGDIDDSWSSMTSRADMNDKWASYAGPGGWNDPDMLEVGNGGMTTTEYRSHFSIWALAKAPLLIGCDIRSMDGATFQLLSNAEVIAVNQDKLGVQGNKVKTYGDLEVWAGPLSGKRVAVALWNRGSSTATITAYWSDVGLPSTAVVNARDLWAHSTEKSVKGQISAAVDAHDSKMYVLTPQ
row,SMILES,"activity, negative = inhibition"
1,CC(=O)c1ccc(S(=O)(=O)NC(=O)NC2CCCCC2)cc1,-1.46%
2,O=c1[nH]cnc2[nH]ncc12,-2.17%
3,CN(C)C(=O)Oc1ccc[n+](C)c1,0.057%
4,Nc1nc2ccc(OC(F)(F)F)cc2s1,0.112%
5,O=C1NCC2(CCN(CCc3ccccc3)CC2)O1,-1.9%
6,Cc1cnc(NC(=O)C2=C(O)c3ccccc3S(=O)(=O)N2C)s1,-1.8%
7,CN1[C@@H]2CC[C@H]1CC(OC(c1ccccc1)c1ccccc1)C2 (stereo partly specified),-3.42%
8,NC(=O)c1cnccn1,-0.719%
9,Cc1nc2ccccn2c(=O)c1CCN1CCC(C(=O)c2ccc(F)cc2)CC1,1.47%
10,CN1CCC[C@@H]1c1cccnc1,-0.508%
11,CC(C)(C)NC[C@H](O)COc1nsnc1N1CCOCC1,3.55%
12,COc1ccc2cc([C@H](C)C(=O)O)ccc2c1,-2.03%
13,NC(N)=NC(=O)Cc1c(Cl)cccc1Cl,1.9%
14,CCN(CC)CCNC(=O)c1cc(S(C)(=O)=O)ccc1OC,-0.865%
15,CCn1nc(C(=O)O)c(=O)c2cc3c(cc21)OCO3,-1.06%
16,COc1ccc2[nH]cc(CCNC(C)=O)c2c1,-1.06%
17,CCN1CCC[C@H]1CNC(=O)c1cc(S(N)(=O)=O)ccc1OC,1.78%
18,NCCCCCC(=O)O,-0.111%

row,SMILES,"activity, negative = inhibition"
1,Cc1scc2c1N(C(=O)CN1CCN(C)CC1)c1ccccc1NC2=O,-4.98%
2,CN1C(C)(C)CCCC1(C)C,0.764%
3,COc1cc(NS(C)(=O)=O)ccc1Nc1c2ccccc2nc2ccccc12,2.49%
4,C[N+](C)(C)CCOC(N)=O,-0.892%
5,NC(=O)N1c2ccccc2C=Cc2ccccc21,0.439%
6,NC(N)=Nc1nc(CSCC/C(N)=N/S(N)(=O)=O)cs1,1%
7,CNCCCC12CCC(c3ccccc31)c1ccccc12,-0.193%
8,CCN(CC)CCOC(=O)c1ccc(N)cc1,0.594%
9,Clc1cccc(Cl)c1NC1=NCCN1,5.78%
10,C1COC(NC(C2CC2)C2CC2)=N1,2.4%
11,CCO/C([O-])=N/c1c[n+](N2CCOCC2)no1,-1.51%
12,CN=C(NC#N)NCCSCc1nc[nH]c1C,-0.272%
13,COc1ccc(C2CNC(=O)C2)cc1OC1CCCC1 (stereo unspecified),-1.66%
14,O=c1[nH]c(=O)n([C@H]2C[C@H](O)[C@@H](CO)O2)cc1Br,-0.605%
15,C[C@H](CS)C(=O)N1CCC[C@H]1C(=O)O,-2.02%
16,NC1CCN(c2cccc(Cl)n2)CC1,0.546%
17,Cc1ccc(Cl)c(Nc2ccccc2C(=O)O)c1Cl,-1.13%
18,Nc1cc(=O)[nH]c(N)n1,0.237%
